Marburg entry inh = inhibitors of Marburg virus binding or cell entry. Marburg virus pseudotyped entry inhibition, cell reporter. Potency, µM (titrated, usually from 37.8 µM), hits mostly inhibitors. 300,000 tested, 1.8% active. AID 540276; calls by dose curve; tested in HEK293 cells
LASV entry inh = blocks Lassa virus binding to or entry into cells; 300,000 tested, 1.2% active; Lassa virus pseudotype entry inhibition, cell reporter; Potency, µM (top dose mostly 37.9 µM), usual class: inhibitors; calls by dose curve; tested in HEK293 cells; also: nearly all actives have a fitted effect of over 50% in size
FMDV antiviral = antivirals against foot and mouth disease virus. FMDV antiviral cell-based qHTS. Potency, µM (series often up to 57.9 µM), actives largely listed as inhibitors. 410,000 tested, 1.2% active; calls by dose curve; tested in HEK293T cells; also: read-out not given here; nearly all actives have a fitted effect of over 45% in size
HCMV antiviral = inhibitors of human cytomegalovirus; AID 1259415; 410,000 tested, 4.5% active; activity change, negative = inhibition, % at 57.5 µM; HFF cells, HCMV-luciferase reporter, 72 h; active compounds read low; in the data active = activity change below about -60%; inconclusive = no clear call, values can overlap the other calls; inactive = above about -39%
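Two compound doses tested in HFFs infected with HCMV-luciferase, MOI 1 PFU/cell, 72 h at 37C. Lysate luminescence read with OneGlo; data normalized against buffer-only and 10uM Salinomycin inhibitor controls.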
HCV inhibitor = HCV inhibition | 340,000 tested, 3.4% active | Huh7.5.1 HCVcc-Cre infection, luciferase reporter, 44 h | Potency, µM (doses to about 41.8 µM), most hits filed as inhibitors; active = well fitted inhibition curve with a large enough effect; inconclusive = small, poorly fitted or top-dose-only effect, or another doubt; inactive = no such curve, though single readings can be large or run the other way
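Reporter virus HCVcc-Cre (~0.5 moi) infects cells exposed to compound; seeding density 1,000 cells/well with 4 h settling beforehand. Luminescence, 15 sec read, taken 44 h post-infection following a 15 min RT substrate incubation.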
A number is an active result; - = inactive; ? = inconclusive; . = not tested or not shown; ! = not active in a repeat; [ ] = dose if it differs, or a comment. A selection: hits, their analogues and other compounds. The true share with any hit is near 7.9%.

SMILES	Marburg entry inh	LASV entry inh	FMDV antiviral	HCMV antiviral	HCV inhibitor
CC1CCOC(=O)C=CC=CC(=O)OC2CC3OC4C5OC5(C)C(O)CC4(COC(=O)C1O)C2(C)C31CO1 (stereo not drawn)	?	.	.	-97.5	.
O=C(c1ccc(F)cc1)C1CCN(CCn2c(=O)[nH]c3ccccc3c2=O)CC1	11.2µM	-	-	-	?
Cc1ccc(NC(=O)CCn2c(=S)oc3ccccc32)cc1F	-	-	-	-	-
C/C(=N\NC(=O)C1CCCN(S(=O)(=O)c2ccccc2)C1)c1ccccn1 (stereo not drawn)	?	?	?	-92.6	?
O=S(=O)(c1ccccc1)N1CCC2(CCCN(Cc3ccccc3)C2)CC1	.	.	-	.	.
CC(=O)Nc1ccc2c(c1)C(=O)c1ccc(Cl)cc1-2	-	-	-	-	?
CCOc1cc(S(=O)(=O)NCc2ccncc2)ccc1Cl	?	?	-	-84	?
Cc1ccccc1CNC(=O)C(=O)NCC1OCCCN1S(=O)(=O)c1cccs1 (stereo not drawn)	.	.	-	-	-
COc1cc(=O)n2c(c1C(=O)N(C)Cc1cscn1)CCN(C(=O)c1cccc(C)c1C)CC2	.	.	-	.	.
COc1ccc([C@@H]2CC=C(C(=O)O)[C@H](c3ccc(Cl)cc3)N2S(=O)(=O)c2ccc(C)cc2)cc1OC	.	.	-	-	-
CC1=CC2OC3CC4OC(=O)C=CC=CC(C(C)O)OCC(O)C5(C)OC5C(=O)OCC2(CC1O)C4(C)C31CO1 (stereo not drawn)	?	.	.	-97.6	.
CC(C)Oc1ccc(CNC(=O)Nc2ccc3c(c2)N(C)C(=O)c2ccccc2S3)cc1	?	-	?	-76.3	.
COc1ccc2cc3c(N)nn(C(=O)c4ccc(OC)c(OC)c4)c3nc2c1	-	-	-	-	.
CC(C)=CCCC(C)=CCON=C1C[C@@H](O)[C@@H](O)[C@@H]2[C@H]3C(=O)N(Cc4ccc5c(c4)OCO5)C(=O)[C@@H]3CC[C@H]12	-	?	.	.	.
CCOC(=O)/C(=C\C=C1/Sc2ccccc2N1CC)C(C)=O	?	2.82µM	-	-63.6	?
COc1ccc2oc(C(=O)NCc3ccccc3CN3CCCC3)c(C)c2c1	.	.	-	-	?
CCOc1cc(CNCc2cccnc2)ccc1OCC(=O)NC(C)(C)C	-	-	-	-	-
O=C(c1ccc(COc2ccccc2Br)o1)N1N=C(C(F)F)CC1(O)C(F)F (stereo not drawn)	7.1µM	-	-	-	-
C[C@]12c3[nH]c4ccc(Cl)cc4c3CCN1C(=O)[C@@H](CC(=O)NCc1cccc(C(F)(F)F)c1)C[C@@H]2C(=O)N1CCCCC1	.	.	?	-103.7	25.1µM
CCc1cccc2c(C(=O)CSc3nnc(C4CC4)o3)c[nH]c12	.	.	-	-	5.62µM
CC1=CC2OC3CC4OC(=O)C=CC=CC(=O)OCCC(C)C(O)C(=O)OCC2(CC1)C4(C)C31CO1 (stereo not drawn)	?	?	-	-97.8	.
Cc1ccccc1S(=O)(=O)Cc1ccc(C(=O)N2CCN(c3cccc(C)c3C)CC2)o1	?	3.55µM	25.1µM	-	5.01µM
COc1ccc(S(=O)(=O)NCc2cccnc2)cc1OC	-	-	-	-	-
Nc1nc(SCc2ccc(F)cc2)ns1	-	?	-	-74.3	-
Nc1nnc(SCc2ccc(F)cc2)s1	-	?	-	-	-
SMILES	Marburg entry inh	LASV entry inh	FMDV antiviral	HCMV antiviral	HCV inhibitor
COC(=O)c1cc(CSc2nc3ccccc3c(=O)n2C)oc1C	?	?	?	-73.9	?
CN(C)c1ccc(C=C2C=Cc3ccccc32)cc1	-	6.31µM	-	-	-
CCN(CCNC(=O)[C@H]1C=C(OC)C(=O)C[C@H](c2ccccc2)[C@@H]1C)C(C)=O	-	.	.	.	.
COc1cc2[nH]c(=S)nc(NCC3CCCO3)c2cc1OC (stereo not drawn)	-	-	-	-	-
Cc1ccccc1C(=O)NCC(c1cccnc1)N1CCc2ccccc21 (stereo not drawn)	.	-	-	-	.
COCCn1c(N)c(C(=O)NCc2cccs2)c2nc3ccccc3nc21	?	-	-	?	?
CCc1nnc(NC(=O)C2CC(=O)N(CCc3ccc(F)cc3)C2)s1 (stereo not drawn)	-	-	-	-64	-
Cc1ccccc1-n1c(SCC(=O)NC2CC2)nc2ccccc2c1=O	.	.	-	-	.
CCOC(=O)N1CCN(C(=O)CSc2nc3ccccc3c(=O)n2-c2ccccc2)CC1	-	8.91µM	?	-	-
C[C@]12N[C@H](Cc3ccccc31)c1ccccc12	14.1µM!	-	?	?	-
NC(=O)NC(=O)C(c1ccccc1)N1CCN(S(=O)(=O)Cc2ccccc2)CC1 (stereo not drawn)	-	-	-	-88	-
COc1ccc(N2CCN(C(=O)c3ccc4c(=O)n(CCc5ccc(OC)c(OC)c5)c(=O)[nH]c4c3)CC2)cc1	11.2µM	-	28.2µM	-	11.2µM
CC(C)CC(=O)NC(c1cccs1)c1ccc2cccnc2c1O (stereo not drawn)	10µM	?	-	.	2.82µM
CC(C)(C)c1cc(C(=O)CCN2CCOCC2)cc(C(C)(C)C)c1O	-	-	-	-76.7	-
O=C(CN1CCCc2ccccc21)N/N=C/c1ccccc1	?	-	-	-	-
COc1cc2c(cc1OC)C(=Cc1ccc(N(C)C)cc1)C=C2	-	-	-	-	10µM
COc1ccc(-c2cn3c(C)c(C(=O)N4CCN(c5ccccc5F)CC4)sc3n2)cc1	.	.	-	-60.4	?
Cc1cc(/C=C2\C(=O)NC(=O)N(c3ccc(Cl)cc3)C2=O)c(C)n1-c1sc2c(c1C#N)CCCC2	-	.	-	-	-
CC1CCN(C(=O)C2CCN(C(=O)c3cc4sccc4n3Cc3ccc(F)cc3)CC2)CC1	?	?	?	.	-
COc1cc([N+](=O)[O-])c2nc(C)ccc2c1[N+](=O)[O-]	?	-	-	-	6.31µM
CCCn1cnc2c(SCc3ccccn3)nc(N)nc21	-	-	-	-	-
Cc1cc(N2CCCC2=O)cc(C)c1S(=O)(=O)NCCOc1ccc(C(C)(C)C)cc1	?	11.6µM	?	-90.6	11.2µM
O=C(c1ccncc1)c1ccc(N2CCN(C3CC(=O)N(Cc4ccccc4)C3=O)CC2)cc1 (stereo not drawn)	?	?	15.8µM	-63.5	?
CC(C)c1nc(SCC(=O)N2CC(=O)Nc3ccccc32)c2ccccc2n1	?	?	15.8µM	-87.2	?
CC(=O)c1ccc(NC(=O)CSc2nnc(-c3ccco3)c(-c3ccco3)n2)cc1	?	-	-	-	?
SMILES	Marburg entry inh	LASV entry inh	FMDV antiviral	HCMV antiviral	HCV inhibitor
COc1ccc(CNC(=O)COC(=O)c2n[nH]c3ccccc23)cc1OC	?	?	11.2µM	-	10µM
Cc1cc(C)cc(-n2ncc3c2CCCC3NC(=O)c2cc(C)oc2C)c1 (stereo not drawn)	?	?	-	?	?
Cc1ccc(N(Cc2ccccc2)C(=O)c2ccc(C)c(S(=O)(=O)N3CCOCC3)c2)cc1	.	.	-	?	31.6µM
COc1cc2c(cc1/C=C/[N+](=O)[O-])OCO2	?	?	14.1µM	-107.5	-
Cn1c(N)c(C(=O)COC(=O)c2ccccc2C(=O)c2ccccc2)c(=O)n(C)c1=O	.	.	-	-	-
CNc1nc2cnc(Nc3cccc(F)c3)cc2n1CCOC	.	.	.	-	.
COc1cc2[nH]c3c(=O)n4c(nc3c2cc1OC)SCCC4	?	?	-	-	?
Cc1ccc(NC(=O)CCSc2nc(-c3ccc4c(c3)OCO4)cc(C(F)(F)F)n2)cc1	-	-	-	-	.
O=C(CN1CCCc2ccccc21)N/N=C/c1c(O)ccc2ccccc12	?	?	?	-98	10µM
CCOC(=O)c1c(C2COc3ccccc3O2)csc1N (stereo not drawn)	-	-	-	-	-
